Experimental data reported in ChEMBL document CHEMBL3988442, “University of Dundee, Small-Polar-MMV Screening Library” (2021).
Among all 66,000 compounds or so, about 960 (1.5%) showed an effect of 50% or more. This excerpt belongs to a sample that is enriched for strong results.

Tested on: Trypanosoma brucei
Test: Trypanosoma brucei 72 hour study
Type: functional, organism-based
Parameters: scale not given: in the data most compounds retested in dose-response had high values

Structure (SMILES)	Percent Effect (30.3 µM, […])	Percent Effect (30 µM, 30.03 µM)
Cn1nc(C2CNCCO2)cc1CCOc1ccc(C(F)(F)F)cc1 (centres undefined)	20.05%	
CN1CC(=O)N(c2ccccc2)CC12CCN(C(=O)c1ccnnc1)C2.O=C(O)C(F)(F)F (centres undefined)	-13.49%	
COCC(=O)N1CCN(Cc2cc(-c3ccncc3)nn2C)CC1	-0.9188%	
Cn1ccc2c(C(=O)N3CCC(C(N)=O)CC3)cccc21		51.42%
O=C(O)C(F)(F)F.c1cncc(N2CCC3(CCCN(c4ccncc4)C3)CC2)c1	-3.759%	
Cc1nccn1CCCn1cncc1-c1ccc2c(c1)CCC(C)N2C.Cl (centres undefined)	17.11%	
O=C(CCCn1ccnc1)NC1CCCN(c2ccccc2Cl)C1 (centres undefined)		-36.7%
CCn1ccnc1C1CCN(Cc2cccc(Cl)c2)CC1		-40.4%
CCNC(=O)N1CC(c2nc(Cc3ccccc3)no2)C1	0.6321%	
O=C(C1CCC1)N1CCC2(CCCN2CC2CC2)CC1.O=C(O)C(F)(F)F	-53.73%	
Cc1nnc([C@@]23CCO[C@@H]2CCN(S(=O)(=O)c2ccccc2)C3)o1	-46.55%	
Cc1cc2nc(C(C)C)cc(NCCNc3ncccc3C)n2n1		-45.75%
Cc1nc(C)n(CC2CCCN(Cc3nnc(C(C)(C)C)o3)C2)n1 (centres undefined)		14.46%
COC1CCN(C(=O)Cc2csc(-c3ccc(F)cc3)n2)CC1	9.7%	
COCCN1CCC(CNC(=O)C2(c3ccccc3)CCOCC2)C1 (centres undefined)	-10.94%	
Cc1ncccc1OC1(C(=O)NCCNc2ccccc2)CCNCC1	0.199%	
CCN1c2ccc(-c3cncn3CCCn3ccnc3C)cc2CC1C.Cl (centres undefined)	7.904%	
CC(C)Oc1ncc(C(=O)N2CCC(N(C)C)CC2)cc1Cl	99.1%	
Cc1cn2cc(-c3nc4c([nH]3)CCCNC4=O)nc2s1		81.5%
CCCS(=O)(=O)N1C[C@@H](c2ccccc2)[C@@]2(CCNC2=O)C1	-54.35%	
Cc1nc(-c2ccc(CO)cc2)cc(C2CCNCC2)n1.Cl	-17.1%	
CCS(=O)(=O)N1CCCC(Cc2cnccn2)C1 (centres undefined)	-26.51%	
CCn1ccnc1C1CCN(Cc2cccc(C)n2)CC1		-34.54%
C[C@@H]1CN(C2CCN(Cc3nn(C)c4cccc(Cl)c34)CC2)C[C@H](C)O1	10.53%	
